Reference: PubChem BioAssay (EPA / NIEHS)
Records with an inconclusive call do not appear. Calls of active or inactive are those of the source. The calls were made as follows, unless noted: active = hit-call score of the fitted dose curve at least 0.9, where 1 is the maximum; inactive = score below 0.9.

Key:
[1] = target: CCAAT/enhancer-binding protein beta (Homo sapiens) (UniProt P17676); test: ATG_C_EBP_CIS: Attagene CIS-FACTORIAL HepG2 Assay for human CCAAT/Enhancer Binding Protein (C/EBP) beta (AID 2282927); conditions: HepG2 Attagene cis-factorial transcription factor reporter; actives raise or lower the signal
Outline: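 Transiently transfected HepG2 (MRTU library, endogenous TF-driven promoters); 24 h dosing; total RNA → oligo(dT) RT → PCR → 6-FAM primer extension → HpaI digest → CE; fit bidirectionally vs DMSO.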

[2] = target: Aryl hydrocarbon receptor (Homo sapiens) (UniProt P35869); test: ATG_Ahr_CIS: Attagene CIS-FACTORIAL HepG2 Assay for human Aryl Hydrocarbon Receptor (Ahr) (AID 2282930); conditions: HepG2 AhR cis-factorial reporter transcription; actives raise or lower the signal
Outline: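 Read-out: reporter mRNA quantified by RT-PCR with fluorescent primer extension and capillary electrophoresis. Human HepG2 liver cells carried transfected cis-promoter reporter units and were exposed to chemical for 24 h; gain or loss fitted relative to DMSO.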

[3] = ATG_AP_1_CIS: Attagene CIS-FACTORIAL HepG2 Assay for human Activator Protein 1 (AP-1) (AID 2282931); conditions: HepG2 Attagene cis-factorial AP-1 reporter mRNA; actives raise or lower the signal
Outline: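 HepG2 cells transiently transfected with cis-element-driven reporter transcription units, dosed for 24 hours. Reporter mRNA measured by RT-PCR, 6-FAM labelling, HpaI digestion and capillary electrophoresis. Bidirectional fitting against DMSO baseline.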

[4] = ATG_EGR_CIS: Attagene CIS-FACTORIAL HepG2 Assay for human Early Growth Response 1 (EGR1) (AID 2282938); conditions: HepG2 Attagene CIS-FACTORIAL EGR reporter mRNA; actives raise or lower the signal
Outline: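 HepG2 cells transiently transfected with cis-element-driven multiplexed reporter units, dosed for 24 h. EGR1-element reporter mRNA quantified by RT-PCR, 6-FAM labelling, HpaI digestion and capillary electrophoresis; bidirectional fit versus DMSO.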

[5] = ATG_GLI_CIS: Attagene CIS-FACTORIAL HepG2 Assay for human Zinc Finger Protein GLI1 (AID 2282945); conditions: HepG2, Attagene cis-factorial reporter mRNA, GLI element; actives raise or lower the signal
Outline: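 Transiently transfected HepG2 cells report endogenous transcription factor activity via cis-element-driven reporter units. After 24 h compound exposure, reporter mRNA was measured by RT-PCR with capillary electrophoresis; bidirectional fitting against DMSO baseline.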

[6] = ATG_ISRE_CIS: Attagene CIS-FACTORIAL HepG2 Assay for human Interferon Regulatory Factor 1 (IRF1) binding to an Interferon-Stimulated Response Element (ISRE) (AID 2282948); conditions: HepG2 ISRE cis-reporter (Attagene), mRNA transcription readout; actives raise or lower the signal
Outline: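 Quantitation relies on labelled RT-PCR fragments separated by capillary electrophoresis. Human HepG2 cells bearing cis-promoter reporter constructs were treated 24 h; DMSO served as baseline for bidirectional fitting.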

[7] = ATG_M_06_CIS: Attagene CIS-FACTORIAL HepG2 Assay for M06 Transcription Factor (Internal Marker) (AID 2282950); conditions: HepG2 Attagene CIS-FACTORIAL M06 internal marker reporter; actives raise or lower the signal
Outline: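 Fluorescence-labelled RT-PCR products from cis-promoter reporter units, cut with HpaI and resolved by capillary electrophoresis, give the signal. Cells are human HepG2, dosed for 24 h. Serves as background control, fitted relative to DMSO.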

[8] = target: Hypoxia-inducible factor 1-alpha (Homo sapiens) (UniProt Q16665); test: ATG_HIF1a_CIS: Attagene CIS-FACTORIAL HepG2 Assay for human Hypoxia Inducible Factor 1 (HIF1A) (AID 2282951); conditions: HepG2 Attagene cis-factorial HIF1a reporter transcription; actives raise or lower the signal
Outline: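 HepG2 cells transiently transfected with multiple cis-regulated reporter transcription units measure endogenous transcription factor activity. After 24 h exposure, reporter mRNA is quantified by RT-PCR with 6-FAM labelling, HpaI digestion and capillary electrophoresis. Bidirectional fitting against DMSO.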

[9] = target: Heat shock factor protein 1 (Homo sapiens) (UniProt Q00613); test: ATG_HSE_CIS: Attagene CIS-FACTORIAL HepG2 Assay for human Heat Shock Transcription Factor 1 (HSE) (AID 2282953); conditions: HepG2 HSE cis-reporter, Attagene RNA transcription; actives raise or lower the signal
Outline: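 After a 24 h incubation with test chemical, transfected HepG2 cells were harvested for RNA; reporter transcripts were measured by RT-PCR and capillary electrophoresis. Values reflect gain or loss of signal relative to DMSO.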

[10] = ATG_TAL_CIS: Attagene CIS-FACTORIAL HepG2 Assay for human TAL Basal Promoter (AID 2282966); conditions: HepG2 Attagene cis-factorial TAL promoter reporter; actives raise or lower the signal;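 also: background control endpoint measuring basal TAL promoter reporter mRNA not a specific factor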
Outline: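 Readout: reporter mRNA, fluorescence by CE. System: HepG2, transient multi-reporter transfection, endogenous TF activity. Exposure: 24 h. Analysis: bidirectional, DMSO-normalized; background control.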

[11] = ATG_VDRE_CIS: Attagene CIS-FACTORIAL HepG2 Assay for human Vitamin D Receptor Element (VDRE) (AID 2282968); conditions: HepG2 VDRE cis-reporter transcription, actives raise or lower the signal
Outline: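 Cell-based multiplexed reporter format in human liver HepG2 cells, 24 h post-dose. Fluorescence from capillary electrophoresis of reporter cDNA gives the signal, with DMSO as negative control and baseline.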

[12] = target: X-box-binding protein 1 (Homo sapiens) (UniProt P17861); test: ATG_Xbp1_CIS: Attagene CIS-FACTORIAL HepG2 Assay for human X-box Binding Protein 1 (XBP1) (AID 2282972); conditions: HepG2 XBP1 cis-element reporter, Attagene multiplex; actives raise or lower the signal
Outline: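 After a 24-hour chemical exposure of HepG2 cells carrying cis-regulated reporters, reporter mRNA levels are assessed. Quantification uses RT-PCR, 6-FAM labelling and capillary electrophoresis. Gain- or loss-of-signal is fitted against DMSO.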

[13] = target: Transcriptional activator Myb (Homo sapiens) (UniProt P10242); test: ATG_Myb_CIS: Attagene CIS-FACTORIAL HepG2 Assay for human Myeloblastosis (Myb) Proto-Oncogene Transcription Factor (AID 2282986); conditions: HepG2 Attagene CIS-FACTORIAL Myb reporter transcription; actives raise or lower the signal
Outline: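 Transiently transfected HepG2 cells carrying a multiplexed cis-promoter reporter set report endogenous Myb activity after 24 h compound exposure. Reporter mRNA is read by RT-PCR with capillary electrophoresis of fluorescent products, fitted bidirectionally against DMSO.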

[14] = target: Nuclear respiratory factor 1 (Homo sapiens) (UniProt Q16656); test: ATG_NRF1_CIS: Attagene CIS-FACTORIAL HepG2 Assay for human Nuclear Respiratory Factor 1 (NRF1) Orphan Gene (AID 2282987); conditions: HepG2 NRF1 cis-element reporter, Attagene multiplex; actives raise or lower the signal
Outline: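 HepG2 cells transiently transfected with multiple cis-regulated reporter units, exposed 24 h. Reporter mRNAs measured by RT-PCR, fluorescent labelling, HpaI digestion and capillary electrophoresis; bidirectional fitting against DMSO.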

[15] = ATG_NFI_CIS: Attagene CIS-FACTORIAL HepG2 Assay for human Nuclear Factor I (NFI) (AID 2282989); conditions: HepG2 cis-regulatory reporter, NFI response element transcription; actives raise or lower the signal
Outline: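 After transient transfection of HepG2 with cis-promoter reporter constructs and 24 h dosing, RNA is reverse-transcribed, amplified, 6-FAM end-labelled and HpaI-digested before capillary analysis. Bidirectional curve fitting against DMSO.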

[16] = ATG_Oct_MLP_CIS: Attagene CIS-FACTORIAL HepG2 Assay for human Octamer-Binding Transcription Factor (Oct) (AID 2282993); conditions: HepG2 Attagene cis-factorial Oct reporter, mRNA; actives raise or lower the signal
Outline: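 Cells of the HepG2 line express promoter-controlled reporter sequences whose mRNA levels, after 24 h treatment, are measured by RT-PCR and capillary electrophoresis. Increases and decreases are scored relative to DMSO.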

[17] = target: Cellular tumor antigen p53 (Homo sapiens) (UniProt P04637); test: ATG_p53_CIS: Attagene CIS-FACTORIAL HepG2 Assay for human p53 Transcription Factor (AID 2282994); conditions: HepG2 p53 cis-element reporter, Attagene mRNA; actives raise or lower the signal
Outline: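 Using HepG2 hepatoma cells carrying cis-acting multiplexed reporters, mRNA induction is detected after a 24 h exposure. Gain- and loss-of-signal responses are fitted relative to DMSO-treated cells.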

[18] = ATG_XTT_Cytotoxicity: Cytotoxicity Assessment in the Attagene TRANS-FACTORIAL HepG2 Assay (AID 2283584; active = hit-call score of the fitted dose curve at least 0.9, where 1 is the maximum;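 as to AC50: XTT signal for cell number as viability in transfected HepG2 cells; cells exposed to compound for 24 h before reading; active means loss of viability signal versus DMSO baseline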)
Outline: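 Transfect HepG2 with GAL4-UAS reporter units, dose compound, incubate 24 h, then measure viable cell number by XTT. Fit concentration response against DMSO baseline.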

[19] = ATG_NRF2_ARE_CIS: Attagene CIS-FACTORIAL HepG2 Assay for human Nuclear Factor Erythroid 2 Related Factor 2 (NFR2) response to Antioxidant Response Elements (ARE) (AID 2282992); conditions: HepG2 Attagene ARE/NRF2 reporter, transcription factor activity; actives raise or lower the signal
Outline: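 Cis-factorial assay: transfected HepG2 reporter library, 24 h dosing, mRNA readout via RT-PCR/CE; DMSO-referenced bidirectional analysis.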

[20] = ATG_CMV_CIS: Attagene CIS-FACTORIAL HepG2 Assay for human CMV (Internal Marker) (AID 2282928); conditions: HepG2 CMV promoter reporter, transcription factor profiling; actives raise or lower the signal;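 also: endpoint acts as a background internal control marker rather than a target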
Outline: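 Cell system: HepG2, transiently transfected multiple reporter units under cis promoters. Exposure: 24 h. Detection: RT-PCR, FAM labeling, HpaI digestion, capillary electrophoresis. Analysis: bidirectional, DMSO baseline.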

Measured: AC50

Chain of Nuclear respiratory factor 1 (Homo sapiens) (Q16656 whole entry, looked up): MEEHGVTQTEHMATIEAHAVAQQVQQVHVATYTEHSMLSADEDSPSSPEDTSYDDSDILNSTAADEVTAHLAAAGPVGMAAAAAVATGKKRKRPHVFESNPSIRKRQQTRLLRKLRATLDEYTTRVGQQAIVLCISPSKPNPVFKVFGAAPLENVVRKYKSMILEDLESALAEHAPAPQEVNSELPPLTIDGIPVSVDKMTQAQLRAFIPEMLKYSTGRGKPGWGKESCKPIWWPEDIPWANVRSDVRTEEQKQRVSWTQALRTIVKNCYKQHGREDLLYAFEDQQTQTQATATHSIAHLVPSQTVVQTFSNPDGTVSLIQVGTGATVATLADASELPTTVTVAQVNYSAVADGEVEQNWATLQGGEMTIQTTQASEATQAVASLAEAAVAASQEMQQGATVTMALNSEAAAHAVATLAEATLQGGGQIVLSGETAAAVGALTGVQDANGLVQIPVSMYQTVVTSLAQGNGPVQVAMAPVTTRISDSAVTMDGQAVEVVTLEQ
Chain of Cellular tumor antigen p53 (Homo sapiens) (P04637 whole entry, looked up): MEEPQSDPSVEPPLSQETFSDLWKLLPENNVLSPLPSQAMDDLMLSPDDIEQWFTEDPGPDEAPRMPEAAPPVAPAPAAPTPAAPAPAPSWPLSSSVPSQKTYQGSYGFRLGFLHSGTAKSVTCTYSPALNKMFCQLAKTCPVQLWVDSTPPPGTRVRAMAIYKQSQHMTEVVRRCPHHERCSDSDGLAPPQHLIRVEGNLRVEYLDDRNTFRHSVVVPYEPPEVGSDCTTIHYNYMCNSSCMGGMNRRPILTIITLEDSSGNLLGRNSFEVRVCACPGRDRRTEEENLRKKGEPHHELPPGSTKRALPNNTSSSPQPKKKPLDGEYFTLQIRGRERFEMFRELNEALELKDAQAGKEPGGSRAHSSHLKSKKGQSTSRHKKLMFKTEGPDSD
Chain of Hypoxia-inducible factor 1-alpha (Homo sapiens) (Q16665 whole entry, looked up): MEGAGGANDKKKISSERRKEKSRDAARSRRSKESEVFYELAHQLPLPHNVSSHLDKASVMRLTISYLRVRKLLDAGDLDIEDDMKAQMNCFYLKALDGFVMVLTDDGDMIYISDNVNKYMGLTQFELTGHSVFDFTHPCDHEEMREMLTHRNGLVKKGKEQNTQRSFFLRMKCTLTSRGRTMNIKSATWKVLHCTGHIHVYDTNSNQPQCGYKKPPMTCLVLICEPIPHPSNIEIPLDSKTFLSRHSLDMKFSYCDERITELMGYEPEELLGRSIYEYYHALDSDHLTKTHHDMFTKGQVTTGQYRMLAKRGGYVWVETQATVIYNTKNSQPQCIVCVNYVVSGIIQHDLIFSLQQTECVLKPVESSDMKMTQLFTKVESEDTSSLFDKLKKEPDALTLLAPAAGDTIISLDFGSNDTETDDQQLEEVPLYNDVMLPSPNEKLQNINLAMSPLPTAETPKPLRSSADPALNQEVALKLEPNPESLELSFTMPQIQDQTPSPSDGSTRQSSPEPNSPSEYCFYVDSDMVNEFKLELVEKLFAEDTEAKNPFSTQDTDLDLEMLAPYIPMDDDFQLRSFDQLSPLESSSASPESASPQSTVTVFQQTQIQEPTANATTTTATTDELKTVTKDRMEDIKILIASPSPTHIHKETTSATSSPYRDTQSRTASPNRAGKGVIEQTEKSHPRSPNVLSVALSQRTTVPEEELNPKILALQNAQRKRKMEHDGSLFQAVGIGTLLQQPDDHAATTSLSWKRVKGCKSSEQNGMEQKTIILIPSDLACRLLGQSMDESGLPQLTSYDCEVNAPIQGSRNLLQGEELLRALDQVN
Chain of Heat shock factor protein 1 (Homo sapiens) (Q00613 whole entry, looked up): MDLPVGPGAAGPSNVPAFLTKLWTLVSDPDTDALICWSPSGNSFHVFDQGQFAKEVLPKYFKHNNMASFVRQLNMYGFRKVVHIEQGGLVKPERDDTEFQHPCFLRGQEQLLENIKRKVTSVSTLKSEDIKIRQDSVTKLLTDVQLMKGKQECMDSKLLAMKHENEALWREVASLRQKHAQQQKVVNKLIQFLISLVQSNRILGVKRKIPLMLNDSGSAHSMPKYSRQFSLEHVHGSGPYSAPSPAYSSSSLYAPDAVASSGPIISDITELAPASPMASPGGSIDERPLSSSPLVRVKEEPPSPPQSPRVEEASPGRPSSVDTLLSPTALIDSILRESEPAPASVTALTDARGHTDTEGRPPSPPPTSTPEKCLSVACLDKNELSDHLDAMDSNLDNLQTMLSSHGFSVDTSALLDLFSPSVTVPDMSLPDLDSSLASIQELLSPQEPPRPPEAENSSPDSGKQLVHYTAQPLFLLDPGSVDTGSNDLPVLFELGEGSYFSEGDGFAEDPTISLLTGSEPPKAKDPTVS
Chain of X-box-binding protein 1 (Homo sapiens) (P17861 whole entry, looked up): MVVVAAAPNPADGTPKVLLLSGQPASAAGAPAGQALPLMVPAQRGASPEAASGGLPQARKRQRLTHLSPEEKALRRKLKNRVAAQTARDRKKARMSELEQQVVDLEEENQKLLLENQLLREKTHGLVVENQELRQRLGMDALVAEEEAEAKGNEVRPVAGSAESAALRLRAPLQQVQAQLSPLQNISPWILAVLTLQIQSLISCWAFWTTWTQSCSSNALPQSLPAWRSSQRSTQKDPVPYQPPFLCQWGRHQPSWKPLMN
Chain of CCAAT/enhancer-binding protein beta (Homo sapiens) (P17676 whole entry, looked up): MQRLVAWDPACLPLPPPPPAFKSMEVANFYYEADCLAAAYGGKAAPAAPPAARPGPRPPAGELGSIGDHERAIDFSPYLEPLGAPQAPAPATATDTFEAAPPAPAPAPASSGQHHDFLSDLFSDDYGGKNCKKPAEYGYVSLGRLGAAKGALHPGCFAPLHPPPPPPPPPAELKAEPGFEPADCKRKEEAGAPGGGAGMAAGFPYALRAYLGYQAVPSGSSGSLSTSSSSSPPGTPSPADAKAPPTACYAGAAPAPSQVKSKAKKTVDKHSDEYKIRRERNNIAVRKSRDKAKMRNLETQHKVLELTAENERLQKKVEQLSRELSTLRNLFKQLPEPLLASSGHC
Chain of Transcriptional activator Myb (Homo sapiens) (P10242 whole entry, looked up): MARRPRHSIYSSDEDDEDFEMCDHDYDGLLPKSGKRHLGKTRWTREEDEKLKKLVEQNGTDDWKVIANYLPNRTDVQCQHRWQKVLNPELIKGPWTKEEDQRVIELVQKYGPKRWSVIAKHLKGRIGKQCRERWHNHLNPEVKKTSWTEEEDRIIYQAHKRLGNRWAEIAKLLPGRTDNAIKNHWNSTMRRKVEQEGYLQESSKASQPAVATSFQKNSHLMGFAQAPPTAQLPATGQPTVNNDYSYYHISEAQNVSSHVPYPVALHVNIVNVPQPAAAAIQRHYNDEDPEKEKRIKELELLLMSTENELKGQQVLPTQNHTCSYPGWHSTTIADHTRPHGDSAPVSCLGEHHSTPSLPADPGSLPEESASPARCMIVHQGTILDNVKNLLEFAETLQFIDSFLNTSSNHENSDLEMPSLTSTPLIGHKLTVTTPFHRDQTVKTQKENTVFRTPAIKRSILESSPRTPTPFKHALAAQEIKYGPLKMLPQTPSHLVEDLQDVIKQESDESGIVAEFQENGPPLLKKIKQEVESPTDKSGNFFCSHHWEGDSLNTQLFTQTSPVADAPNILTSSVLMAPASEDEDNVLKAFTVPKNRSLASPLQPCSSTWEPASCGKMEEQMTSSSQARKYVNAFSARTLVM
Chain of Aryl hydrocarbon receptor (Homo sapiens) (P35869 whole entry, looked up): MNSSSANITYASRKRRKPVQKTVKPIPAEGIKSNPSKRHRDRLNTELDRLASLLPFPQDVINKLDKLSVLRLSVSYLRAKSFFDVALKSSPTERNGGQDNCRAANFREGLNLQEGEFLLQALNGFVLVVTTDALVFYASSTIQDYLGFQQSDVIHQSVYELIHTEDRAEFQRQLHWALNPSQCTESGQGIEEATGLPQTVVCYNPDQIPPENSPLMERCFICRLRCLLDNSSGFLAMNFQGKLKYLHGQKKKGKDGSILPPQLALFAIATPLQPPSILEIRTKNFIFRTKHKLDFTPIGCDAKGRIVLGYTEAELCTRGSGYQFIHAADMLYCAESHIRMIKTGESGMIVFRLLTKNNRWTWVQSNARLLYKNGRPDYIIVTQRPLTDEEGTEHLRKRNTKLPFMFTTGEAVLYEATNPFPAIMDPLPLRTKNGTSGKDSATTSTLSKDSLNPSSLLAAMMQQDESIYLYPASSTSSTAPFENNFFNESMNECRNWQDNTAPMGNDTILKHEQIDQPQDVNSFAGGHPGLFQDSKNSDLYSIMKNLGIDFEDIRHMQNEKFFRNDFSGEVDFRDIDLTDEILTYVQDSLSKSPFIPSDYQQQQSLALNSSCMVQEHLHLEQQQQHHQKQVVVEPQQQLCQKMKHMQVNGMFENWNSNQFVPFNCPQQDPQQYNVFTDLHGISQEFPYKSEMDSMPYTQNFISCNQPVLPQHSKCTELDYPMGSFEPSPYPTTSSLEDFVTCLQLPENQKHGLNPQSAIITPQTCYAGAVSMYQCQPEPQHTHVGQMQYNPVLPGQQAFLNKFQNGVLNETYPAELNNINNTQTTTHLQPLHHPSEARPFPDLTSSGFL

CC(C)(O)C#N
not listed: [19] | [20]
inactive: all other assays above

CC[N+](=O)[O-]
not listed: [4] | [7] | [10] | [18] | [20]
inactive: all other assays above

COc1cc(OC)c(OC)cc1C=O
not listed: [2] | [5] | [7] | [18] | [20]
inactive: all other assays above

O=C1C=CC(=O)C=C1
active: [2] 2.15 µM | [3] 61.2 µM | [19] 57.4 µM
not listed: [4] | [6] | [7] | [8] | [10] | [11] | [20]
inactive: all other assays above

NNc1ccccc1
active: [19] 47.1 µM
not listed: [2] | [6] | [11] | [17] | [20]
inactive: all other assays above

Oc1ccc(Cl)cc1
not listed: [7] | [20]
inactive: all other assays above

O=S(=O)(c1ccccc1)c1ccccc1
active: [11] 31.4 µM
not listed: [4] | [7] | [18] | [20]
inactive: all other assays above

Nc1ccc(Cl)c(Cl)c1
active: [6] 135 µM
not listed: [7] | [18] | [20]
inactive: all other assays above

C=C(Cl)CCl
not listed: [2] | [4] | [20]
inactive: all other assays above

S=c1[nH]c2ccccc2[nH]1
not listed: [3] | [5] | [11] | [19] | [20]
inactive: all other assays above

CCCCCCCCCCCCCCCC[N+](C)(C)C
inactive: [4] | [5] | [7] | [8] | [9] | [12] | [15] | [19]
active: [1] 24.1 µM | [2] 35.5 µM | [3] 100 µM | [6] 27.4 µM | [11] 9.16 µM | [13] 24.5 µM | [14] 26 µM | [16] 26.8 µM | [18] 36.9 µM

ClC1=C(Cl)[C@]2(Cl)[C@@H]3[C@@H](Cl)[C@H](Cl)C[C@@H]3[C@@]1(Cl)C2(Cl)Cl
active: [8] 36.6 µM
not listed: [2] | [3] | [5] | [18]
inactive: all other assays above

CC(C)c1ccc(O)cc1
active: [20] 40.2 µM | [19] 49.6 µM
not listed: [2] | [3] | [18]
inactive: all other assays above

CCCCNP(N)(N)=S
not listed: [2] | [18] | [19] | [20]
inactive: all other assays above

O=C(NCNC(=O)NC1C(=O)NC(=O)N1CO)NC1C(=O)NC(=O)N1CO (centres undefined)
active: [12] 151 µM | [16] 157 µM
not listed: [3] | [5] | [7] | [8] | [11] | [20]
inactive: all other assays above
